In test [1] the target is Tumor necrosis factor receptor superfamily member 10B (Homo sapiens) (UniProt O14763). Description: viability loss of caspase-8 NB7 cells with TRAIL – with/without TRAIL, luminescence panel, confirmation (AID 651596). Conditions: NB7 neuroblastoma + caspase-8, TRAIL sensitization, NB7 Caspase-8, with TRAIL, mean of runs, at 10 µM, stronger effect = higher value; in the data active = activity above about 50%; inactive = the rest.
Assay in test [2]: as above
Conditions: NB7 neuroblastoma + caspase-8, without TRAIL, NB7 Caspase-8, without TRAIL, mean of runs, at 10 µM.

Test [3] addresses Tumor necrosis factor receptor superfamily member 10B (Homo sapiens) (UniProt O14763). Briefly: compound enhancement of TRAIL-induced cell killing – NB7 cells plus caspase-8, luminescence, panel, dose response (AID 652002). Conditions: NB7 neuroblastoma +caspase-8, TRAIL sensitization, luminescence viability, NB7+Caspase-8, with TRAIL, run 1; at 12.5 µM (top of the series).
Test [4] shares this target. Described as above. Conditions: NB7 neuroblastoma +caspase-8, TRAIL sensitization, luminescence viability, NB7+Caspase-8, with TRAIL, run 2; at 12.5 µM (top of the series).
Assay in test [5]: as above
Conditions: NB7 neuroblastoma +caspase-8, no TRAIL, compound-alone cytotoxicity counter-screen, luminescence viability, NB7+Caspase-8, run 1; at 12.5 µM (top of the series) unless noted.

Assay in test [6]: as above
Conditions: NB7 neuroblastoma +caspase-8, no TRAIL, compound-alone cytotoxicity counter-screen, luminescence viability, NB7+Caspase-8, run 2; at 12.5 µM (top of the series) unless noted. Background: A counterscreen serves to expose hits that act by an unwanted route or on another target.

The values that follow come from PubChem BioAssay.

Chain of Tumor necrosis factor receptor superfamily member 10B (Homo sapiens) (O14763 whole entry, looked up): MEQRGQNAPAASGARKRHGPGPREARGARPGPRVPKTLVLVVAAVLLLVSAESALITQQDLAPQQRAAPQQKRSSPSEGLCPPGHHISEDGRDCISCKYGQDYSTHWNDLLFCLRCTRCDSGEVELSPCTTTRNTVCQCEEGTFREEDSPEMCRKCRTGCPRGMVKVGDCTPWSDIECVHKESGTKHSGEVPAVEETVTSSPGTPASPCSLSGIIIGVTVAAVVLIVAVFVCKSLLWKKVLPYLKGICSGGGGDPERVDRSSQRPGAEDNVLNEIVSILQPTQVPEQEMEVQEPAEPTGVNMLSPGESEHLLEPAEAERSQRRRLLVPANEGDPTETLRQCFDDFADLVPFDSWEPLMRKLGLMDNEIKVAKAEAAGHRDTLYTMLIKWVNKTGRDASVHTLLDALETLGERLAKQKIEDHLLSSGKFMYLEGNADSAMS

Regarding `COc1ccc(-c2nc(-c3ccc(NC(=O)c4ccncc4)cc3)no2)cc1OC`, the results for the activity in test [1] and in test [2] were 70.5% and 47.2%, respectively. Moreover, the activity, % sensitization in test [3] was -12.9%; in test [4], -17.5%; in test [5] it was 2.44%; in test [6] it was -14.5%.

As to `CCOc1ccc(Nc2nc(N)nc(CCl)n2)cc1`, the figures for the activity in test [1] and in test [2] were 99.5% and 99.3%, respectively.

As for `Cc1cccc(C)c1NC(=O)C1CCN(S(C)(=O)=O)CC1`, the activity was 0.425% in test [1] and -3.45% in test [2].

In the case of `O=C(NC(=S)Nc1nc2ccccc2s1)c1ccco1`, the activity is 77.7% in test [1] and 64.4% in test [2].

For `Cc1cccc(N(Cc2ccccc2)C(=O)CCl)c1`, the activity in test [1] amounted to 99%; in test [2] it was 99.1%.

As to `C/C(Cn1nnc([N+](=O)[O-])n1)=N\NC(=O)c1ccc(O)cc1`, the activity in test [1] is 50.4%; in test [2] it was 48.3%.

Turning to `CCCCN(C)C(=O)c1ccc(Nc2nc(C(N)Cc3ccc(C(F)(F)F)cc3)cs2)nc1` (configuration not stated), the activity in test [1] was 56.9%; in test [2], 90.2%.

Regarding `CC1(C)N=C(N)N=C(N)N1c1ccc(Oc2ccc(Cl)cc2)c(Cl)c1`, the results for the activity in test [1] and in test [2] were 57.3% and 51%, respectively. Moreover, the activity, % sensitization amounted to 50.2% in test [3], 62.6% in test [4], 60.3% in test [5] and 68.3% [at 6.25 µM] in test [6].

`O=C(Nc1cnc2ccccn2c1=O)c1ccc(Cl)cc1Cl`: the activity in test [1] came to 56%; in test [2], 52.5%. The activity, % sensitization was 15.5% in test [3], 2.31% in test [4], -7.49% in test [5] and -6.53% in test [6].

On to `O=C1c2ccc3c4c(ccc(c24)C(=O)N1c1cccc(O)c1)C(=O)N(c1cccc(O)c1)C3=O`, for which the results for the activity in test [1] and in test [2] were 63.2% and 53.8%, respectively. The activity, % sensitization in test [3] was found to be 52.1%; in test [4] it was 35.7%; in test [5], 29.8%; in test [6], 21.3%.

In the case of `O=C(N/N=C/c1cccnc1)c1ccc2c(c1)OCO2`, the activity is 51.9% in test [1] and 42.5% in test [2]. In addition, the activity, % sensitization in test [3] was determined as 32.8%; in test [4] it was 32.4%; in test [5], 32.2%; in test [6] it was 46.2%.

For `O=C1c2ccc(Cl)cc2S(=O)(=O)c2cccc(C(=O)N3CCC(Cc4ccccc4)CC3)c21`, the activity in test [1] turned out to be 70.8%; in test [2], 26.7%. For the same compound, the activity, % sensitization is -6.25% in test [3], 3.7% in test [4], -20.1% in test [5] and -5.15% in test [6].

For the compound `CCC(C)c1ccc(O)c(NC(=S)NC(=O)c2cccs2)c1` (configuration not stated), the activity in test [1] was 56.5%; in test [2], 54.3%. The activity, % sensitization amounted to 40.5% in test [3], 49.3% in test [4], 56.2% in test [5] and 41.9% in test [6].

With `O=C(NC(=O)c1ccccc1)Nc1ccccc1`, the figures for the activity in test [1] and in test [2] were 54.2% and 49.9%, respectively. The activity, % sensitization is 28.7% in test [3], 6.32% in test [4], 7.63% in test [5] and -8.56% in test [6].

Regarding `COc1cccc(NC(=O)c2ccc3c(c2)OCO3)c1`, the activity in test [1] amounted to 51.7%; in test [2], 30.6%. Further, the activity, % sensitization in test [3] is 51%; in test [4], 42.7%; in test [5] it was 48%; in test [6] it was 32.2%.

Turning to `CCSc1ccc(-c2ccc(C)cc2)nn1`, the activity came out at 59.6% in test [1] and 51.1% in test [2]. For the same compound, the activity, % sensitization came out at 47.8% in test [3], 52.9% in test [4], 5.62% in test [5] and 35.8% in test [6].

With `Cc1ccc(S(=O)(=O)Nc2ccccc2C(=O)Nc2nc(-c3ccc(F)cc3)cs2)cc1`, the activity in test [1] was 56.5%; in test [2] it was 51.6%. In addition, the activity, % sensitization in test [3] came out at 32%; in test [4] it was 39.6%; in test [5] it was 24.6%; in test [6] it was 40.4%.

Turning to `Cc1ccc2c(c1)-c1nc3ccccc3cc1C2=NC1CCCCC1`, the activity is 49.6% in test [1] and 41.6% in test [2]. The activity, % sensitization in test [3] was 26.1%; in test [4] it was 46.1%; in test [5], 4.61%; in test [6] it was -9.3%.

For `C#CC(=O)CC1(CN(Cc2ccccc2)C(=O)OC(C)(C)C)CCCCC1`, the activity in test [1] was 97.7%; in test [2], 49.4%. The activity, % sensitization in test [3] worked out at 78.9%; in test [4], 34.5%; in test [5], 89.9%; in test [6] it was 57.8%.

For `O=C(NC1=NCCS1)c1cc2ccccc2o1`, the activity was found to be 56.6% in test [1] and 48.6% in test [2]. Further, the activity, % sensitization was 45.6% in test [3], 47% in test [4], 8.75% in test [5] and 39.6% in test [6].

For `COc1ccc(/C(C)=N/Nc2nncc3ccccc23)cc1`, the activity in test [1] came to 59.6%; in test [2], 49.8%. Moreover, the activity, % sensitization worked out at 19.4% in test [3], 54.6% in test [4], 27.1% in test [5] and 10.8% in test [6].

With `CC(C)C(=O)Nc1ccc(NC(=O)c2ccccn2)cn1`, the figures for the activity in test [1] and in test [2] were 53.6% and 53%, respectively. The activity, % sensitization was determined as 34.7% in test [3], 36.7% in test [4], 8.97% in test [5] and 37.8% in test [6].

For the compound `COc1ccc(OCC(=O)N/N=C/C=C/c2ccccc2)cc1`, the activity in test [1] came to 59.4%; in test [2], 45.4%. Moreover, the activity, % sensitization in test [3] was 44.7%; in test [4] it was 46.1%; in test [5], 31.1%; in test [6] it was 41.1%.

`CCOC(=O)c1sc(NC(=O)Nc2ccc(F)cc2)nc1C`: the activity was 56.6% in test [1] and 44.6% in test [2]. For the same compound, the activity, % sensitization in test [3] is 29%; in test [4], 12.6%; in test [5], -5.48%; in test [6] it was -3.68%.

For the compound `O=C(Nc1ccc2c(c1)OCO2)c1ccc2c(c1)OCO2`, the activity in test [1] is 56.3%; in test [2] it was 53.1%. Besides, the activity, % sensitization in test [3] stood at 46.4%; in test [4], 44.3%; in test [5], 50.5%; in test [6] it was 33.4%.

On to `CN(C(=O)COC(=O)c1cnc(Cl)c(Cl)c1)C1CCCCC1`, for which the activity in test [1] is 68.5%; in test [2], 47.4%. Also, the activity, % sensitization in test [3] is 11.9%; in test [4] it was 14.2%; in test [5], -5.35%; in test [6] it was 13.1%.

Regarding `CC(C)CCn1cnc2c([nH]c3cccc(Cl)c32)c1=O`, the activity was found to be 60.6% in test [1] and 52.9% in test [2]. Moreover, the activity, % sensitization was -14.6% in test [3], -14% in test [4], -4.11% in test [5] and 0.76% in test [6].

Take `Cc1ccc(NC(=O)c2ccccc2O)cc1`: the activity turned out to be 61% in test [1] and 48.8% in test [2]. The activity, % sensitization in test [3] was found to be 28%; in test [4], 37.1%; in test [5], 29%; in test [6], 31.3%.

Turning to `COC(=O)c1ccc(/C=C/c2nc3ccccc3c(=O)[nH]2)cc1`, the activity in test [1] came to 60.9%; in test [2], 52.2%. The activity, % sensitization in test [3] is -15.3%; in test [4] it was -22.1%; in test [5] it was 2.64%; in test [6], -17.7%.

Regarding `CN(C)S(=O)(=O)c1ccc(C(=O)Nc2nnc(SCC(=O)NCC3CCCO3)s2)cc1` (configuration not stated), the activity in test [1] was 49.1%; in test [2], 38.5%. The activity, % sensitization in test [3] was 30%; in test [4], 32.3%; in test [5], 4.27%; in test [6], 28.4%.

In the case of `COC(=O)[C@]12CCCCC=C1N(Cc1cccc3ccccc13)C(=O)[C@H](CC(=O)NCc1ccc(OC)c(OC)c1)C2`, the activity is 66.4% in test [1] and 53% in test [2]. The activity, % sensitization in test [3] stood at 24.8%; in test [4], 43%; in test [5] it was 16.7%; in test [6], 36.7%.
